Bioassay records as filed in PubChem BioAssay.
DAGLB inhibitor: DAGLB lipase inhibitors, primary screen, biochemical, fluorescence, HTS; Diacylglycerol lipase-beta (Homo sapiens), Q8NCG7; HEK293T DAGLB membrane lysate, EnzChek fluorogenic substrate; inhibition, % at 5.17 µM; 0.059% of 340,000 active; in the data active = inhibition above about 34%;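 note: 0% = enzyme with vehicle and 100% = wells lacking enzyme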
PLCg1 inh: PLC-gamma1 enzyme inhibitors, primary screen, biochemical, fluorescence, purified enzyme. fluorogenic substrate. 1-phosphatidylinositol 4,5-bisphosphate phosphodiesterase gamma-1 (Homo sapiens), P19174. 0.84% of 370,000 active. inhibition, % at 12.2 µM
Target sequence (P19174 whole entry, looked up): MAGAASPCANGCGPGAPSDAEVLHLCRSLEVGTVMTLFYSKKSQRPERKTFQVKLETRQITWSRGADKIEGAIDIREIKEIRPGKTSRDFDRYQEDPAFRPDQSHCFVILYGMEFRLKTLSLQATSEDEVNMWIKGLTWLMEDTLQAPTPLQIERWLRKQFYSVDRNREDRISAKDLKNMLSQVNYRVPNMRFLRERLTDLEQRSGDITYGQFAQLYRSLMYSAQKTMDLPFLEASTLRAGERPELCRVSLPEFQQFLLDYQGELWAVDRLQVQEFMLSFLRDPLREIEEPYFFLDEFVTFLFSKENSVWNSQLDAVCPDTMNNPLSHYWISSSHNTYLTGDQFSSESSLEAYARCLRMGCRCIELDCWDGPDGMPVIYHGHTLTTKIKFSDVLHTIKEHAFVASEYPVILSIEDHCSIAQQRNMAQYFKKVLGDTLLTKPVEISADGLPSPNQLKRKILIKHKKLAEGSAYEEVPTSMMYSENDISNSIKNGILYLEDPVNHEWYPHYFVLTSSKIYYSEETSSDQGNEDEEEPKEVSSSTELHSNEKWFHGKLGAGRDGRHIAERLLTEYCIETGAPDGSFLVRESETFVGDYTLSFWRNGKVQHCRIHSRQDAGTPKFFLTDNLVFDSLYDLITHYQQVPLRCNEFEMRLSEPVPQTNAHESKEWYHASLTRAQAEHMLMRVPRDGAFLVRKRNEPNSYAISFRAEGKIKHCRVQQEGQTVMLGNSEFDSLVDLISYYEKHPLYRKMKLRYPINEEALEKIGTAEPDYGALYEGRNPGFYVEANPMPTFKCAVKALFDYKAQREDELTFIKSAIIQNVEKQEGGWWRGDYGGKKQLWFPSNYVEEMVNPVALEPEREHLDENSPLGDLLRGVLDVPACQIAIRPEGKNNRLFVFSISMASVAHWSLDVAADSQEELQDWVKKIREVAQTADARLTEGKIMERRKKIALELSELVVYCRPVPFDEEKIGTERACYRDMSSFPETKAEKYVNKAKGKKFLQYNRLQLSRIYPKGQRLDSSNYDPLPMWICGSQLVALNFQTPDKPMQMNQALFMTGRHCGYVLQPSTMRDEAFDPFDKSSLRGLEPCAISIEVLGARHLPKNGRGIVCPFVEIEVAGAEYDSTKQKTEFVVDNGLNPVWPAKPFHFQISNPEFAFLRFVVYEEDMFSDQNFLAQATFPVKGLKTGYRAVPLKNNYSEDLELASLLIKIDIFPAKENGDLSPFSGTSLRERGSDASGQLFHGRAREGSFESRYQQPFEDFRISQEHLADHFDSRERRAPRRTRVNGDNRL
HGIII-sPLA2 inh: human group III sPLA2 inhibitors, primary screen, biochemical, QFRET, BODIPY PC-A2 liposome substrate | inhibition, % at 12.2 µM | Group 3 secretory phospholipase A2 (Homo sapiens), Q9NZ20 | QFRET BODIPY PC-A2 liposome hydrolysis, fluorescence | 0.56% of 370,000 active;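 active = inhibition above mean plus 3 SD of compounds lying within the high and low control bounds, cut at about 19% in these data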;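 note: 0% = median of test compound wells and 100% = no enzyme DMSO wells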
PLC-beta3 inh: human PLC-beta3 inhibitors, primary screen, biochemical, fluorescence; 1-phosphatidylinositol 4,5-bisphosphate phosphodiesterase beta-3 (Homo sapiens), Q01970; Purified PLC-beta3, fluorogenic substrate; inhibition, % at 12.2 µM; 0.18% of 370,000 active; AID 720704, 2013; in the data active = inhibition above about 11%;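 note: 0% = median of compound wells on plate and 100% = full blocker control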
PLCg1 ctr: PLC-gamma1 enzyme inhibitors, counter-screen for PLC-beta3 inhibitor project, biochemical, fluorescence; shares compounds with PLCg1 inh; purified PLC-gamma1, fluorogenic substrate; inhibition, % at 12.3 µM; 3.1% of 3,300 active; AID 743258, 2014
PLCb3 confirm: PLC-beta3 inhibitor confirmation, biochemical, fluorescence, purified enzyme | inhibition, % at 12.3 µM | shares compounds with PLCg1 inh | 1% of 3,300 active | fluorogenic substrate fluorescence; in the data active = inhibition above about 11%
Active calls of the source: *; · = no result given. Compounds with a hit are over-represented: about 1.5% of the library has one in this group of screens. Cut-off read from the data, not from the text of the source, unless noted: active = inhibition above about 9.5%; inactive = the rest.

SMILES | DAGLB inhibitor | PLCg1 inh | HGIII-sPLA2 inh | PLC-beta3 inh | PLCg1 ctr | PLCb3 confirm
Oc1ccc(/C=N/NC(=S)NC2CC3CCC2C3)cc1 (stereo not drawn) | 4.0 | 1.5 | -13.7 | -6.4 | · | ·
Cc1cccc(NS(=O)(=O)c2ccc3c(c2)Cc2cc(S(=O)(=O)Nc4cccc(C)c4C)ccc2-3)c1C | -0.1 | 10.3* | -13.7 | 3.6 | -6.8 | -1.6
COCCCNC(=O)C[C@H]1C[C@@]2(C(=O)OC)C(=C[C@H](C(C)C)O[C@@H]2C2CC2)N(Cc2ccccc2)C1=O | · | 1.2 | 4.7 | -0.8 | · | ·
CC(=O)NC(CCS(C)(=O)=O)C(=O)Nc1cc(C)on1 (stereo not drawn) | 1.1 | 10.5* | 0.8 | 5.3 | -36.9 | 0.7
Cc1c(NC(=O)C2CCCN(S(=O)(=O)c3ccc(C(C)(C)C)cc3)C2)c(=O)n(-c2ccccc2)n1C (stereo not drawn) | · | 2.0 | 0.0 | 0.3 | · | ·
Cc1ccccc1NC(=O)CCS(=O)(=O)c1ccccc1 | · | -1.5 | 4.6 | 0.2 | · | ·
O=C(Nc1nc2ccccc2[nH]1)c1cccc([N+](=O)[O-])c1 | 0.3 | 1.1 | 10.9 | 2.8 | · | ·
CCCCNC(=O)C1c2ccccc2OCC(=O)N1CCOC (stereo not drawn) | · | 3.2 | 1.4 | 2.7 | · | ·
CCN(CC)C(=O)CC[C@@H]1CC[C@]2(CCCN(Cc3ccccc3)C2)O1 | · | 1.7 | 14.8 | -2.8 | · | ·
O=C(c1cc(-c2ccccc2)nn1-c1ccccc1)N1CCN(S(=O)(=O)c2cccc(F)c2)CC1 | 5.6 | 9.9* | 12.2 | -7.0 | -4.5 | -0.3
CCOc1ccc(NC2=C(Cl)C(=O)N(Cc3ccccc3)C2=O)cc1 | 6.1 | 10.6* | 16.4 | -0.4 | -1.2 | 0.9
CCOCCCNC(=O)C(c1ccc(Cl)cc1)N(Cc1ccc2c(c1)OCO2)C(=O)CNC(C)=O (stereo not drawn) | -2.1 | 0.1 | -0.9 | -2.4 | · | ·
O=S(=O)(NC1CCCC1)c1ccccc1Br | 0.4 | 8.6 | 5.5 | 15.6* | -0.9 | -0.3
O=C(NCc1n[nH]c(=S)n1-c1cccc(C(F)(F)F)c1)c1ccc(S(=O)(=O)N2CCCCC2)cc1 | 1.4 | 11.5* | 8.6 | 2.5 | 1.3 | -4.3
O=C(Nc1ccn(CCCNCCc2ccccn2)c(=O)n1)OCc1ccccc1 | 2.4 | 2.7 | 14.5 | -3.2 | · | ·
O=C(NCCNC(=O)c1cc(OCC(F)(F)F)ccc1OCC(F)(F)F)Nc1ccc(OC(F)(F)F)cc1 | -1.5 | 11.9* | 2.8 | -2.1 | -6.8 | -2.7
O=C1CC(N2CCN(c3ccccc3)CC2)C(=O)N1Cc1ccc(Cl)cc1 (stereo not drawn) | 5.8 | 10.2* | -7.5 | -0.2 | -6.7 | -3.4
Cc1cccc(C2(c3cccc(C)c3)OC(=O)c3ccccc32)c1 | -9.9 | 14.2* | -0.7 | 8.6 | -2.5 | -2.7
Cc1cc(N2CCN(C(=O)OC(C)(C)C)C[C@H]2C)ccc1N1CCN(Cc2ccccc2)[C@@H](C)C1 | · | -0.4 | 6.8 | 2.9 | · | ·
CCOc1ccc(NC(=O)CC2SC(=O)N(c3ccccc3)C2=O)cc1 (stereo not drawn) | 18.0 | 9.9* | -11.7 | 4.3 | -8.9 | -6.8
O=C(NCCc1nccs1)C1CCC(=O)N(Cc2cccc(C(F)(F)F)c2)C1 (stereo not drawn) | -0.7 | 13.0* | 6.2 | 3.5 | -6.3 | -1.4
COc1ccc(NC(=S)NC(=O)c2cccnc2)cc1 | -2.8 | -0.2 | 16.7 | -3.6 | · | ·
Cc1cccc(NC(=S)NNC(=O)Cc2ccccc2)c1 | 1.1 | -2.3 | 19.0 | -2.1 | · | ·
FC(F)(F)c1cccc(NC(=S)Nc2ccc(Cl)cc2Cl)c1 | -0.5 | 2.1 | 2.0 | -2.9 | · | ·
Cc1ccc2sc(NNC(=O)c3cc(-c4cccs4)nc4ccccc34)nc2c1C | · | -19.4 | 8.9 | -24.3 | · | ·
SMILES | DAGLB inhibitor | PLCg1 inh | HGIII-sPLA2 inh | PLC-beta3 inh | PLCg1 ctr | PLCb3 confirm
Cc1ccsc1/C=N/NC(=O)C1CC(=O)N(c2ccccc2)C1 (stereo not drawn) | -2.5 | 2.9 | 2.4 | 11.2* | 4.1 | 3.2
Cc1ccc2nc3n(c(=O)c2c1)CCCCC3 | -1.9 | 11.3* | 13.8 | 5.4 | -6.6 | -3.8
CC(=O)N(Cc1cccnc1)c1cccc(-c2nc3ccccc3s2)c1 | -1.7 | 9.8* | 5.0 | -2.7 | -4.9 | -6.4
CC12c3ccccc3C(c3ccccc31)C1C(=O)N(c3cccnc3)C(=O)C12 (stereo not drawn) | 0.1 | 11.8* | -4.2 | 9.7 | -4.1 | -2.9
COc1ccc(NC(=O)CSc2nc(C)cc(=O)[nH]2)cc1OC | · | 4.0 | 6.5 | 2.1 | · | ·
CC(CCN1CCC(C(O)(c2ccccc2)c2ccccc2)CC1)Oc1cc(F)cc(C#N)c1 (stereo not drawn) | · | 11.5* | -7.6 | 3.6 | 8.3 | 3.3
O=[N+]([O-])c1ccccc1N=Nc1ccc(O)cc1O | · | 1.8 | 7.3 | 0.8 | · | ·
CC(C)(C)c1cc(C(=O)NNC(=O)Nc2cccc(Cl)c2)n(Cc2ccccc2)n1 | -12.4 | 4.7 | -25.4 | 3.7 | · | ·
COc1ccc(CNCCC(c2ccccc2)c2ccc(OC(C)C)cc2)cc1OC (stereo not drawn) | 2.9 | 10.5* | -7.8 | 6.8 | 1.5 | 4.5
COc1ccc(NC(=O)c2sc3cc(C(F)(F)F)cnc3c2-c2cccs2)cc1 | -9.6 | 11.1* | 5.5 | 0.7 | -25.6 | -25.4
Nc1ccc(O)c([N+](=O)[O-])c1 | -0.6 | 21.1* | 7.7 | 6.9 | 19.2* | 1.4
CC(C)(C)C(=O)Cn1ncc(Cl)c(Cl)c1=O | -1.3 | 0.3 | -1.9 | 3.0 | · | ·
CNC(=O)CCc1nc(-c2ccc(C(C)C)cc2)no1 | · | 1.4 | -0.4 | 0.7 | · | ·
CC(C)c1onc(C(=O)NCCc2ccccc2)c1[N+](=O)[O-] | -2.0 | 1.6 | 3.5 | 0.7 | · | ·
C=CCOC(=O)N[C@H](c1ccccc1)[C@H](C)/C=C/CC(=O)OC | · | 0.4 | -5.1 | 1.9 | · | ·
CC1CCCC(C)N1CCCNC(=O)CN1C(=O)COc2ccc(S(=O)(=O)N3CCOCC3)cc21 (stereo not drawn) | -1.1 | 1.2 | -2.0 | -1.7 | · | ·
CCn1c(C)nnc1SCC(=O)Nc1ccc2c(c1)OCCO2 | -0.6 | 9.9* | 0.4 | -0.3 | -8.9 | 0.7
CCCC(O)(CCC)C(=O)NN(C(=O)CCl)c1ccccc1 | -1.2 | 9.7* | 3.0 | 2.3 | -1.7 | -1.8
CCOC(=O)N(NC(=O)C(O)(c1ccccc1)c1ccccc1)c1ccccc1 | 0.2 | 13.5* | -0.5 | 8.0 | -1.3 | 4.2
Cc1ccc(OCCOc2c(Cl)cc(Cl)cc2Cl)c([N+](=O)[O-])n1 | · | -0.3 | -2.5 | 1.4 | · | ·
CC(=O)C1C(c2ccccc2)c2c(n[nH]c2C)CC1(C)O (stereo not drawn) | -4.4 | 11.7* | 8.0 | 3.3 | -4.2 | -2.6
